Results on ten molecules are retold here after PubChem BioAssay (NCI).

Structures are written as SMILES. About 83,000 compounds went through this panel and 20% of them were active in at least one assay; those are over-represented in the sample as a whole.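 Growth was measured after 48 h exposure to one concentration of compound in 96-well plates. Values under 10 count as active.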 Unmarked numbers belong to inactive results. Activity calls are given as the source filed them.

Test systems include NCI-H226 lung; NCI-H322M lung; HOP-62 NSCLC; NCI-H460 lung; HOP-92 NSCLC; NCI-H522 lung; A549/ATCC NSCLC; 786-0 renal; COLO 205 colon; DU-145 prostate; K-562 leukemia; MALME-3M melanoma; MDA-MB-231 breast; RXF 393 renal; SF-268 CNS; SF-295 CNS; SF-539 CNS; UACC-257 melanoma; M14 melanoma.
Common to all, as to assay: NCI-60 one-dose screen, 48 h (100 = growth as untreated, 0 = no growth, -100 = all killed)
Holding throughout (details): 10 µM unless noted

Consider `C/C=C(\C)C(=O)N[C@H]1[C@@H](OC(C)=O)C[C@]2(C)C3CC[C@@]4(C)C(CC[C@@H]4C(C)N(C)C)C3CCC2[C@H]1O` (stereo not given in full), for which the growth was 101% with NCI-H226 lung; 67.7% in the assay on NCI-H322M lung; 91.9% in the assay with HOP-62 NSCLC; 59% in the assay with NCI-H460 lung; 71% in the assay on HOP-92 NSCLC; 99.4% with NCI-H522 lung. The growth in the assay with A549/ATCC NSCLC is 78.5%; in the assay on 786-0 renal, 66.1%; in the assay on COLO 205 colon it was 75.8%; with DU-145 prostate, 87.4%; in the assay with K-562 leukemia, 50.2%; in the assay on MALME-3M melanoma, 7.93% (active). Besides, the growth in the assay on MDA-MB-231 breast is 78%; in the assay on RXF 393 renal, 83.2%; in the assay on SF-268 CNS, 42.7%; with SF-295 CNS, 78.2%; with SF-539 CNS, 37%; with UACC-257 melanoma it was 3.29% (active). For the same molecule, the growth with M14 melanoma is -32.7% (active).
For `CN(C)CCCNc1nc2ccccc2c2c(=O)c3cc(F)ccc3sc12`, the growth in the assay with NCI-H226 lung is 91.5%; in the assay with NCI-H322M lung it was 71.2%; with HOP-62 NSCLC, 65%; in the assay on NCI-H460 lung, -1.74% (active); in the assay on HOP-92 NSCLC it was 24%; in the assay on A549/ATCC NSCLC, 57%. Besides, the growth in the assay on 786-0 renal is 59.3%; in the assay on COLO 205 colon it was -34.1% (active); with DU-145 prostate it was 26.2%; in the assay on K-562 leukemia, -27% (active); in the assay on MALME-3M melanoma, 81.6%; in the assay on MDA-MB-231 breast it was -29.6% (active). Further, the growth in the assay on RXF 393 renal was 48.4%; in the assay with SF-268 CNS, 52.5%; in the assay on SF-295 CNS it was 78.2%; with SF-539 CNS, 27.3%; in the assay with UACC-257 melanoma it was 84.9%; in the assay with M14 melanoma it was -64.1% (active).
Consider `C#Cc1cccc(NC(=O)Nc2ccccc2NC(=O)CCl)c1`, for which the growth in the assay with NCI-H226 lung is -56.2% [8.25 µM] (active); with NCI-H322M lung, 91% [8.25 µM]; in the assay with HOP-62 NSCLC it was -34.8% [8.25 µM] (active); with NCI-H460 lung, -24.4% [8.25 µM] (active); in the assay with HOP-92 NSCLC it was -30.6% [8.25 µM] (active); in the assay on NCI-H522 lung it was -58.6% [8.25 µM] (active). Further, the growth was 10% [8.25 µM] with A549/ATCC NSCLC; -63.2% [8.25 µM] (active) in the assay on 786-0 renal; -49.3% [8.25 µM] (active) in the assay with COLO 205 colon; 6.7% [8.25 µM] (active) in the assay with DU-145 prostate; 9.69% [8.25 µM] (active) in the assay on K-562 leukemia; -19.1% [8.25 µM] (active) in the assay with MALME-3M melanoma. Further, the growth in the assay on MDA-MB-231 breast is -71.7% [8.25 µM] (active); with RXF 393 renal, -81.1% [8.25 µM] (active); with SF-268 CNS, -17.4% [8.25 µM] (active); in the assay with SF-295 CNS, 38.7% [8.25 µM]; in the assay on SF-539 CNS, -70.8% [8.25 µM] (active); with UACC-257 melanoma, -12.6% [8.25 µM] (active). Besides, the growth in the assay on M14 melanoma was -22.2% [8.25 µM] (active).
Turning to `CC(C)OC(=O)Nc1ccc(-c2nc(-c3cccc(OCCN4CCOCC4)c3)c(-c3ccnc(Br)c3)[nH]2)cc1`, the growth in the assay with NCI-H226 lung was 55.3%; in the assay with NCI-H322M lung, 46.5%; in the assay with HOP-62 NSCLC, 28.4%; in the assay with NCI-H460 lung it was 30%; with HOP-92 NSCLC, 29.8%; with NCI-H522 lung, 49.9%. For the same molecule, the growth is 40% in the assay with A549/ATCC NSCLC; -33% (active) in the assay with 786-0 renal; -5.63% (active) in the assay with COLO 205 colon; 63.8% with DU-145 prostate; 0.869% (active) in the assay on K-562 leukemia; -5.36% (active) in the assay on MALME-3M melanoma. Moreover, the growth in the assay with MDA-MB-231 breast was 39.3%; in the assay with RXF 393 renal, -42.9% (active); in the assay with SF-268 CNS, 52.2%; in the assay with SF-295 CNS it was -65.2% (active); with SF-539 CNS, -0.0542% (active); in the assay with UACC-257 melanoma, 33.5%. The growth in the assay with M14 melanoma is 30.5%.
Consider `CC(=O)CC[C@H]1C(=O)N[C@@H](C(C)C)C(=O)N[C@@H](Cc2cc(O)cc(F)c2)C(=O)N2CCC[C@H](N2)C(=O)O[C@H](/C(C)=C/C=C/C(=O)OC(C)(C)C)C/C=C/C=C/[C@H](O)[C@H](C)[C@H]1O`, for which the growth in the assay with NCI-H226 lung is 76.8%; with NCI-H322M lung, 69.2%; in the assay with HOP-62 NSCLC it was 44.9%; in the assay on NCI-H460 lung it was 13.3%; in the assay with HOP-92 NSCLC it was 55.2%; in the assay on NCI-H522 lung it was 43.8%. In addition, the growth was 49.9% with A549/ATCC NSCLC; 36.2% in the assay on 786-0 renal; 51.7% in the assay with COLO 205 colon; 42.6% with DU-145 prostate; 21.6% in the assay with K-562 leukemia; 73.6% with MALME-3M melanoma. For the same molecule, the growth in the assay with MDA-MB-231 breast was 47.5%; in the assay on RXF 393 renal it was -5.28% (active); in the assay with SF-268 CNS, 54.4%; in the assay on SF-295 CNS it was 50.2%; with SF-539 CNS, 66.8%; with UACC-257 melanoma, 53%. The growth with M14 melanoma was 54.9%.
Consider `CCN(CC)Cc1cc(Nc2c3ccc(Cl)cc3nc3ccc(OC)cc23)ccc1O`, for which the growth in the assay on NCI-H226 lung is 86%; with NCI-H322M lung it was 62.5%; in the assay on HOP-62 NSCLC, 80.5%; in the assay on NCI-H460 lung, 34.9%; in the assay on HOP-92 NSCLC, 60.5%; in the assay on NCI-H522 lung, 39%. For the same molecule, the growth with A549/ATCC NSCLC was 52.4%; in the assay on 786-0 renal, 47.3%; in the assay on DU-145 prostate it was 62.6%; with K-562 leukemia it was 3.14% (active); in the assay on MALME-3M melanoma, 112%; with MDA-MB-231 breast, 45.7%. Also, the growth in the assay on RXF 393 renal is -12.6% (active); with SF-268 CNS, 43.9%; in the assay on SF-295 CNS it was 72.5%; in the assay on SF-539 CNS, 58.7%; in the assay with UACC-257 melanoma, -39.4% (active); in the assay on M14 melanoma, -67.5% (active).
In the case of `COc1ccc(S(=O)(=O)n2cc(C3OC(c4cc(OC)c(OC)c(OC)c4)=NN3C(C)=O)c3ccccc32)cc1OC` (stereo not given), the growth is 93.2% with NCI-H226 lung; 98% in the assay with NCI-H322M lung; 78.1% in the assay with HOP-62 NSCLC; 97.1% with NCI-H460 lung; 63.9% in the assay on HOP-92 NSCLC; 84% in the assay with NCI-H522 lung. Also, the growth in the assay on A549/ATCC NSCLC was 98.3%; with 786-0 renal, 86.3%; with COLO 205 colon, 127%; with DU-145 prostate, 145%; in the assay with K-562 leukemia, 64.4%; in the assay on MALME-3M melanoma, 104%. Also, the growth in the assay on MDA-MB-231 breast is 82.6%; in the assay on RXF 393 renal, 89.3%; with SF-268 CNS, 108%; in the assay on SF-295 CNS, 93%; with SF-539 CNS, 89.1%; in the assay with UACC-257 melanoma it was 87.9%. Also, the growth in the assay with M14 melanoma was 98.1%.
Take `COc1ccc(-c2nc(NCCO)[nH]c(=O)c2C#N)cc1`: the growth with NCI-H226 lung was 99.9%; in the assay on NCI-H322M lung, 95.8%; in the assay on HOP-62 NSCLC, 86.3%; with NCI-H460 lung it was 112%; with HOP-92 NSCLC it was 98.5%; in the assay with NCI-H522 lung, 88.5%. The growth in the assay on A549/ATCC NSCLC was 98.5%; with 786-0 renal, 101%; with COLO 205 colon it was 101%; in the assay with DU-145 prostate, 101%; in the assay with K-562 leukemia it was 97.1%; in the assay on MALME-3M melanoma, 101%. The growth was 117% in the assay on RXF 393 renal; 99.2% in the assay with SF-268 CNS; 97.1% in the assay with SF-295 CNS; 104% with SF-539 CNS; 112% with UACC-257 melanoma; 99.9% in the assay on M14 melanoma.
As to `CC1=C(SCCC(=O)OC(C[Se]C2=C(C)C(=O)c3ccccc3C2=O)C(=O)NC(C)(C)C)C(=O)c2ccccc2C1=O` (stereo not given), the growth was -63.3% (active) with NCI-H226 lung; -79.8% (active) in the assay on NCI-H322M lung; -65.4% (active) with HOP-62 NSCLC; -59% (active) with NCI-H460 lung; -66.6% (active) in the assay with HOP-92 NSCLC; -40% (active) in the assay on A549/ATCC NSCLC. For the same molecule, the growth was -86.1% (active) in the assay on 786-0 renal; -99% (active) in the assay on DU-145 prostate; 7.31% (active) in the assay with K-562 leukemia; -74.9% (active) in the assay with MALME-3M melanoma; -58% (active) in the assay on MDA-MB-231 breast; -89.1% (active) in the assay with RXF 393 renal. Further, the growth with SF-268 CNS was -96.2% (active); in the assay with SF-295 CNS, -30.9% (active); in the assay with SF-539 CNS, -99.8% (active); in the assay with UACC-257 melanoma, -88.1% (active); with M14 melanoma, -84.1% (active).
As for `COc1ccc(C2NC(=O)C(C#N)c3c2sc2c(F)cccc32)c(OC)c1` (stereo not given), the growth with NCI-H226 lung was 62.2%; with NCI-H322M lung, 90.4%; in the assay with HOP-62 NSCLC, 57.4%; with NCI-H460 lung, 31.8%; in the assay on HOP-92 NSCLC, 42.2%; with NCI-H522 lung, 7.97% (active). For the same molecule, the growth in the assay with A549/ATCC NSCLC is 58.5%; in the assay on 786-0 renal, 68.5%; in the assay with COLO 205 colon, 88.3%; in the assay on DU-145 prostate, 90.5%; in the assay with K-562 leukemia, 23.9%; with MALME-3M melanoma, 39.8%. The growth in the assay on MDA-MB-231 breast is 72.7%; in the assay with RXF 393 renal, 9.65% (active); in the assay with SF-268 CNS it was 52.1%; with SF-295 CNS, 27.7%; with SF-539 CNS, 8.87% (active); in the assay on UACC-257 melanoma, 68.3%. Also, in the assay with M14 melanoma, the growth is 37.8%.
